We go through 96 compounds from PubChem BioAssay AID1779 (Sanford-Burnham Center for Chemical Genomics, 2009).

Out of some 290,000 compounds screened, about 160 (0.055%) were called active. The list comes from a sample in which actives are over-represented; it also holds similar structures and randomly drawn compounds. Unmarked numbers belong to inactive results. Cut-off read from the data, not from the text of the source: active = inhibition above about 50%; inactive = the rest.

A word on the inhibition: it is the change of the read-out against control, counted positive when it falls.

In this test the target is Tyrosine-protein phosphatase non-receptor type 22 (Homo sapiens) (UniProt Q9Y2R2). In words: PTPN22 lymphoid phosphatase activity blockers – biochemical, fluorescence intensity, uHTS (AID 1779).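 Note: plate controls were vehicle with enzyme for no effect and no enzyme for full effect.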 The note with it: recombinant LYP phosphatase, at 11.5 µM, hits give high values.
Sequence of Tyrosine-protein phosphatase non-receptor type 22 (Homo sapiens) (Q9Y2R2 whole entry, looked up): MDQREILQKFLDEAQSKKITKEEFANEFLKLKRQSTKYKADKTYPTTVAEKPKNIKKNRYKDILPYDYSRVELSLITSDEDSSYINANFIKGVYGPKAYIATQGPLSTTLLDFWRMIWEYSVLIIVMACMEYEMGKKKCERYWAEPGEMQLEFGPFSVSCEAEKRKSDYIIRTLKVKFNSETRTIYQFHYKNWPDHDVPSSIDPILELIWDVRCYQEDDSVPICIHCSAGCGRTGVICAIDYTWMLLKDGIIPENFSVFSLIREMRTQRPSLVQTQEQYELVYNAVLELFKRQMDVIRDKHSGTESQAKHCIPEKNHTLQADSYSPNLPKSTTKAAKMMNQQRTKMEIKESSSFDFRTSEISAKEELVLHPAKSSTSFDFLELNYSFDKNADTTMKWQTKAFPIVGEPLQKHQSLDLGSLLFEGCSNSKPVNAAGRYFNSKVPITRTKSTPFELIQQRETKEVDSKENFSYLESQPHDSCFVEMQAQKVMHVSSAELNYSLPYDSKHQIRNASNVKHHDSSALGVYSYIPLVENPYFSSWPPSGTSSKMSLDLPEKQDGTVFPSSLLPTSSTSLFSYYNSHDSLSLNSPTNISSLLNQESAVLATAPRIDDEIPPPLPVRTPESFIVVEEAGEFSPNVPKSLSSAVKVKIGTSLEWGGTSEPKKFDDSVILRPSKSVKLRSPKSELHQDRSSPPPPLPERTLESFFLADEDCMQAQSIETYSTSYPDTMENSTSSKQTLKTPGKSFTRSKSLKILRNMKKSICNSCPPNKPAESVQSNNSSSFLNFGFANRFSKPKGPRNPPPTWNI
As to `O=C(O)C1Nc2c(cccc2C(F)(F)F)C2C=CCC12` (stereo unspecified), the inhibition was -2.1%.
On to `COc1ccc(C2C(C(=O)N3CCCC3)c3cc(OC)c(OC)cc3C(=O)N2C)cc1OC` (stereo unspecified), for which the inhibition is -1.1%.
For the compound `CCOC(=O)C1CCN(S(=O)(=O)c2cc(Cl)c(C)cc2OC)CC1`, the inhibition is 0%.
With `Cc1ccc(C(=O)COC(=O)c2cc(=O)[nH]c3ccccc23)cc1` the figure was -5.1%; with `Cc1cc(NC(=O)Cn2c(=O)n(CCCCC(=O)NC3CCN(Cc4ccccc4)CC3)c(=O)c3ccccc32)n[nH]1`, 73.8% (active); with `CC1CCCCN1Cc1ccc(-c2nnn(CC(=O)NC3CCCCC3)n2)cc1` (stereo unspecified), -2.1%.
Take `N#Cc1c(N2CCCC2)nc(N)c2c(N)nc(N3CCCC3)cc12`: the inhibition was 65.7% (active).
With `O=C(CCN1C(=O)C2CC=C(Cl)CC2C1=O)NCc1ccccc1` (stereo unspecified) the figure was -1.9%; with `Cc1ccc2[nH]c(=O)cc(C(=O)OCC(=O)c3ccccc3)c2c1`, 70.6% (active); with `FC(F)(F)c1cc(Cl)c2nnc(-c3cccnc3)n2c1`, -4.4%.
With `O=S(=O)(CCc1ccncc1)C1Cc2cccc3cccc1c23` (stereo unspecified) the figure was -6.1%.
Turning to `O=C1C=C(NCc2ccccc2)CCC1`, the inhibition is -5.3%.
Consider `CC1=NN(C(=O)c2ccc(Cn3cc([N+](=O)[O-])cn3)cc2)C(O)(C(F)(F)F)C1` (stereo unspecified), for which the inhibition was -3.4%.
With `Cc1cccc(-n2cc(CN3CCN(C(=O)c4ncn[nH]4)CC3)c(-c3cccc(F)c3)n2)c1` the figure was 56.5% (active); with `CCOC(=O)C1=C(C)NC(=S)NC1c1ccc(-c2cccc(Cl)c2C)o1` (stereo unspecified), 8.2%; with `CCCS(=O)(=O)N1CCc2ccc(NC(=O)C3CCCO3)cc2C1` (stereo unspecified), -11.2%.
To `C/C(=N\NC(=O)c1c(-c2ccccc2Cl)noc1C)c1cccc(NC(=O)C(C)C)c1` belongs 77.1% (active); to `COc1cc(/C=C2/SC(=S)N(CCC(=O)Nc3ccc(C(=O)O)cc3)C2=O)cc(OC)c1OC`, -0.9%.
With `CC(NC(=O)CN1CCN(c2ccccc2F)CC1)c1ccccc1` (stereo unspecified) the figure was -13%.
Take `Cc1cc(=O)oc2cc(OCCSCCN3CCOCC3)ccc12`: the inhibition was -5.9%.
To `CC(=O)N1c2c(cc(Br)cc2S(=O)(=O)N2CCCCC2)CC1C` (stereo unspecified) belongs -0.1%; to `Cc1ccc2[nH]c(=O)cc(C(=O)OCC(=O)c3ccc(F)cc3)c2c1`, 1.2%.
To `Cc1ccc(C(=O)c2no[n+]([O-])c2C(=O)c2ccc(C)cc2)cc1` belongs -5.8%; to `O=C(O)CCCNc1cc(N2CCN(C(=O)c3ccco3)CC2)c2noc3c2c1C(=O)c1ccccc1-3`, 2.4%.
With `Cc1c(N=Cc2cc(Br)cc(Br)c2O)cccc1C(=O)O` the figure was -7.4%; with `CNc1nc(N)nc(-c2cc(Cl)ccc2OC)n1`, -4%; with `CC(C)=NOCc1ccc(-c2cn([C@@H]3COC[C@H]3O)nn2)cc1`, -2.9%.
Regarding `O=C(c1cccs1)N1CCCC1`, the inhibition is -12%.
With `O=C(NNC(=O)c1ccccc1)C(=O)N1CCCCC1` the figure was 2.5%; with `COC(=O)C1=NN(C(=O)c2cccc(Cl)c2)C(O)(C(C)(C)C)C1` (stereo unspecified), 65.7% (active); with `Cc1c(C)n(C(=O)CN2CCN(c3ccccn3)CC2)c2ccccc12`, 5.2%.
Turning to `c1coc(C2Nc3cccc4cccc(c34)N2)c1`, the inhibition is 18.4%.
To `Nc1nonc1-n1nnc(C(=O)N/N=C/c2ccoc2)c1CSc1ccc(Cl)cc1` belongs -6.9%; to `COc1ccc(NC(=O)CS(=O)CC(=O)NCC2OCCc3ccccc32)cc1` (stereo unspecified), -5.2%; to `CCc1ccc(OCc2nnc(SCC(=O)NC3CCCCC3)o2)cc1`, -6.8%.
To `CSCC[C@H](NC(=O)Nc1cccc(C(F)(F)F)c1)C(=O)O` belongs 61.2% (active).
To `COc1c(C)cc(C(=O)C2CCCN(C(=O)c3csc(C)n3)C2)cc1C` (stereo unspecified) belongs -11.3%.
Turning to `COc1cc(/C=C2\SC(=O)N(c3ccccc3Cl)C2=O)cc([N+](=O)[O-])c1O`, the inhibition was 11.7%.
For the compound `CC(c1ccccc1)n1c(N2CCN(C)CC2)nc2c1c(=O)[nH]c(=O)n2C` (stereo unspecified), the inhibition is -0.2%.
For the compound `N#Cc1c(/N=C\c2ccc(O)c([N+](=O)[O-])c2)sc2c1CCCC2`, the inhibition was 7.9%.
In the case of `O=C(CS(=O)CC(=O)Nc1ccc(Cl)cc1)NCC1OCCc2ccccc21` (stereo unspecified), the inhibition was 52.3% (active).
For `O=C(CN1C(=O)CSc2ccccc21)Nc1ccccc1C(=O)N1CCOCC1`, the inhibition was -0.4%.
To `COc1ccc(C2CC23N=C(c2ccccc2)OC3=O)cc1` (stereo unspecified) belongs -2.9%.
On to `COc1ccc2c(C)cc(N3CCOCC3)nc2c1`, for which the inhibition is -0.1%.
With `CCOC(=O)c1ccc(NC(=S)Nc2ccccc2)cc1`, the inhibition was -5.5%.
To `O=C(Nc1nccs1)c1ccc(S(=O)(=O)c2ccccc2)cc1` belongs -4.6%; to `CCNC(=S)N/N=C(\C)c1ccc2ccccc2c1OC(F)F`, 4%; to `CCn1c(SCC(=O)N/N=C(/C)c2ccncc2)nc2ccccc21`, -6.6%.
With `CC1(NC(=O)CC[N+](C)(C)CCO)CS(=O)(=O)CC1S(=O)(=O)[O-]` (stereo unspecified) the figure was 0.6%; with `CC(C)N(C(=O)CSc1nc2ccccc2n1Cc1ccccc1F)C(C)C`, 5.2%; with `Nc1ccc(N2CCN(CCCCN3C(=O)C4CCCN4C3=O)CC2)cc1` (stereo unspecified), -25%.
`Cc1nn(C(C)C(=O)NCCCN2CCCCCC2)c(=O)c2c1sc1ccccc12` (stereo unspecified): the inhibition was -12.7%.
To `CCOC(=O)CC1(NC(=O)c2cc(COc3cccc(OC)c3)on2)CCCCC1` belongs 4.4%.
With `CCc1ccc(NC(=O)CS(=O)CC(=O)NCC2OCCc3ccccc32)cc1` (stereo unspecified) the figure was -6.3%; with `COc1ccc(Cn2c3nc4ccccc4nc3c3c(=O)n(Cc4ccco4)c(C)nc32)cc1`, 55.8% (active); with `COCCn1nnnc1C(c1cccc(C(F)(F)F)c1)N1CCOCC1` (stereo unspecified), -7%.
With `CC(=O)c1cccc(NC(=O)c2ccc(OC3CSC3)cc2)c1`, the inhibition is -7%.
To `COc1ccc(S(=O)(=O)N2CCc3ccccc32)cc1C(=O)OCc1c(C)noc1C` belongs 1%; to `Brc1cccc(C2Nc3cccc4cccc(c34)N2)c1`, -6.2%.
Regarding `Cc1ccc2nsnc2c1NC(=O)CCl`, the inhibition was -1.6%.
With `Cc1c(-n2c(=S)[nH]c3ccccc3c2=O)c(=O)n(-c2ccccc2)n1C` the figure was -7.5%.
With `Cc1ccnc(NCc2c(O)ccc3ccccc23)c1` the figure was -11.3%; with `CCNc1nc(N)nc(-c2cc(Cl)ccc2OC)n1`, -2.6%; with `CC(C)n1c(C(=O)OCC(=O)NCc2ccc3c(c2)OCO3)cc2sccc21`, -13%.
To `COc1ccc(/C=C2\SC(=S)N(CCCC(=O)Nc3ccc(C(=O)O)cc3)C2=O)cc1OC` belongs -1.9%; to `CCOC(=O)N1CCN(c2cc(NCCC(=O)O)c3c4c(onc24)-c2ccccc2C3=O)CC1`, 3.3%.
Take `O=C(NC(=S)Nc1ccccc1C(=O)O)c1ccc(-c2ccc(Br)cc2)o1`: the inhibition is 1.2%.
With `CSc1nc(-c2ccccc2)nn1C(=O)c1ccco1` the figure was -3%; with `CC(C)Cn1c(-c2ccco2)n[nH]c1=S`, -1.3%; with `CCCC(=O)NCCc1cc2ccc(C)c(C)c2[nH]c1=O`, 67.2% (active).
With `COCCNC(=O)C(c1ccco1)N(Cc1ccc(OC)cc1)C(=O)Cn1nnc2ccccc21` (stereo unspecified) the figure was 10.9%.
With `CCC(=O)N1CCc2nc(-c3ccccc3)sc2C1` the figure was -5.1%.
Turning to `O=C1C2C(C(=O)N1/N=C/c1cccc([N+](=O)[O-])c1)C1C=CC2C12CC2` (stereo unspecified), the inhibition was 51.6% (active).
To `CCN(CCCNC(=O)COc1cc(=O)n(CC)c2ccccc12)Cc1ccccc1` belongs 6.1%; to `COC(=O)N/N=C(\C)c1ccccc1OC(F)F`, -1.7%.
With `Cc1cc(C)cc(OCC(=O)N/N=C\c2cn(C)nc2C)c1` the figure was 76.1% (active); with `CCCNC(=O)c1cccc(Cn2nc(C)c(Br)c2C)c1`, -5.3%; with `CC(=O)Nn1c(COc2ccccc2C)nc2ccccc2c1=O`, -4.5%.
With `COc1ccc(C(=O)Nc2cccc(C(=O)N3CCCC3)c2)cc1` the figure was -7.1%; with `O=C(NCCCN1CCCC1=O)c1csc2ccccc12`, -6.7%; with `COc1cc(/C=C2/NC(=O)NC2=O)cc(Br)c1OCc1cccc(C(=O)O)c1`, 4.5%.
Turning to `CCc1ccc2c(CC(=O)Nc3nnc(C4CC4)s3)coc2c1`, the inhibition was -7.3%.
To `c1ccc(-c2cc(N3CCOCC3)nc3ccccc23)cc1` belongs 2.6%.
To `CCN(CC)CCN(Cc1cc2cc3c(cc2[nH]c1=O)OCCO3)C(=S)NCCCOC` belongs -16.1%; to `CCc1cccc(NC(=O)C2CCCN(c3ncnc4c3nc3n4CCCCC3)C2)c1` (stereo unspecified), -6.4%.
Turning to `COc1ccc(N2C(=O)CC(NC34CC5CC(CC(C5)C3)C4)C2=O)c(OC)c1` (stereo unspecified), the inhibition was -6.7%.
With `COc1cccc(NS(=O)(=O)c2ccc3c(c2)C2C=CCC2C(c2ccc(C(=O)O)cc2)N3)c1` (stereo unspecified) the figure was 16.1%; with `Brc1ccc(C2Nc3cccc4cccc(c34)N2)o1`, 80.6% (active); with `O=C(Cc1ccc([N+](=O)[O-])cc1)N1CCN(c2ccc([N+](=O)[O-])cc2)CC1`, -5.9%.
Consider `N/C(=N\N=C\c1ccco1)SC1CC(=O)N(c2ccc(C(=O)O)cc2)C1=O` (stereo unspecified), for which the inhibition was 1.7%.
With `COc1ccc(C(=O)Nc2ccc(Cl)cc2C(=O)NCc2ccco2)cc1OC` the figure was 0.7%; with `CC1Cc2ccccc2N1CC(=O)Nc1ccc(S(N)(=O)=O)cc1` (stereo unspecified), -7.9%; with `Cc1cc(N2C(=O)C(O)=C(C(=O)c3cc4ccccc4o3)C2c2ccc(Br)cc2)no1` (stereo unspecified), 2.4%.
To `Cc1cccc(NC(=O)CN2C(=O)/C(=C3\SC(=S)N(CC4CCCO4)C3=O)c3ccccc32)c1` (stereo unspecified) belongs -7.3%.
With `c1ccc2c(CN3CCCCC3)csc2c1` the figure was 68.1% (active).
For the compound `Cc1ccccc1Cn1cc(NC(=O)c2nn(C)cc2Cl)cn1`, the inhibition was 60.2% (active).
